Experimental data published in PubChem BioAssay (EPA / NIEHS).
Results filed as inconclusive are left out. Active and inactive are the calls of the source. Rule for the calls, unless noted: active = hit-call score of the fitted dose curve at least 0.9, where 1 is the maximum; inconclusive = response in the unintended direction; inactive = score below 0.9.

What was measured:
[1] = TOX21_p53_BLA_p2_viability: Viability Assessment in the Tox21 HCT-116 p53 Agonism Beta-lactamase Assay, Phase 2 (AID 2283591);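 note: actives lower the ATP signal meaning cytotoxicity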
Procedure, shortened: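 Cytotoxicity readout: CellTiter-Glo ATP luminescence, 30 min at room temperature, after the beta-lactamase read. Cells were HCT116 exposed 16 h at 37C to compounds pin-transferred at 217-fold dilution from DMSO stocks.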

[2] = target: Cellular tumor antigen p53 (Homo sapiens) (UniProt P04637); test: TOX21_p53_BLA_p2_ratio: Tox21 HCT-116 p53 Agonism Beta-lactamase Assay, Ratio, Phase 2 (AID 2283592)
Procedure, shortened: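 Readout: blue/green (460/530 nm) FRET emission ratio after 2 h CCF4-AM loading at room temperature, excitation 405 nm. HCT116 p53 bla cells, 16 h compound exposure at 37C, 5% CO2; agonist direction fitted against DMSO baseline.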

[3] = TOX21_p53_BLA_p3_viability: Viability Assessment in the Tox21 HCT-116 p53 Agonism Beta-lactamase Assay, Phase 3 (AID 2283593);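 note: cells exposed to compound for 16 h before reading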
Procedure, shortened: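 Cellular ATP was quantified by CellTiter-Glo luminescence, read after 30 min at room temperature. Beforehand, HCT116 cells (4000/well) received compound 5 h post-seeding, 217-fold diluted from DMSO, then incubated 16 h at 37C.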

[4] = target: Cellular tumor antigen p53 (Homo sapiens) (UniProt P04637); test: TOX21_p53_BLA_p3_ratio: Tox21 HCT-116 p53 Agonism Beta-lactamase Assay, Ratio, Phase 3 (AID 2283596)
Procedure, shortened: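 Cells were seeded at 4000/well, rested 5 h at 37C, then dosed with DMSO compound solutions (217-fold dilution) for 16 h. CCF4-AM substrate was loaded for 2 h at room temperature, and the 460/530 nm emission ratio was fitted for gain of signal versus DMSO.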

[5] = TOX21_p53_BLA_p4_viability: Viability Assessment in the Tox21 HCT-116 p53 Agonism Beta-lactamase Assay, Phase 4 (AID 2283597);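 note: hits lower the luminescence signal meaning cytotoxicity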
Procedure, shortened: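 ATP content by CellTiter-Glo luminescence, 30 min RT, read after the beta-lactamase ratio step. Cells: HCT116, 4000/well, compound added after 5 h, exposure 16 h at 37C. Signal loss = reduced viability.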

[6] = target: Cellular tumor antigen p53 (Homo sapiens) (UniProt P04637); test: TOX21_p53_BLA_p5_ratio: Tox21 HCT-116 p53 Agonism Beta-lactamase Assay, Ratio, Phase 5 (AID 2283599)
Procedure, shortened: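 Beta-lactamase reporter ratio (blue 460 nm over green 530 nm, 405 nm excitation) after 2 h CCF4-AM loading, in HCT-116 cells exposed 16 h at 37 C to compounds pinned at 217-fold dilution. Increases relative to DMSO baseline scored.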

[7] = TOX21_p53_BLA_p5_viability: Viability Assessment in the Tox21 HCT-116 p53 Agonism Beta-lactamase Assay, Phase 5 (AID 2283600)
Procedure, shortened: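 ATP luminescence (CellTiter-Glo, 30 min, RT) served as the viability read-out, with loss of signal indicating cytotoxicity. Compounds in DMSO were pinned at a 217-fold dilution onto 4000 cells/well and incubated 16 h, 37C.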

[8] = target: Cellular tumor antigen p53 (Homo sapiens) (UniProt P04637); test: TOX21_p53_BLA_p4_ratio: Tox21 HCT-116 p53 Agonism Beta-lactamase Assay, Ratio, Phase 4 (AID 2283601)
Procedure, shortened: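 Signal is the blue/green (460nm/530nm) ratio of cleaved versus uncleaved CCF4-AM substrate, read after 2 h substrate loading. Cells were HCT116 carrying the p53-responsive beta-lactamase reporter, dosed 16 h at 37C, 5% CO2; CellTiter-Glo measured in parallel.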

[9] = CCTE_Harrill_HTTr_Viability_MCF7: CCTE's 6-hour Cell Viability Assessment for the High-Throughput Transcriptomics (HTTr) Platform, in MCF-7 cells cultured in DMEM + 10% fetal bovine serum, Harrill Lab (AID 2284010; active = hit-call score of the fitted dose curve at least 0.9, where 1 is the maximum; inactive = score below 0.9)
Procedure, shortened: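 PI exclusion, high-content imaging; 8-pt dilution series, 6 h exposure; bidirectional fit vs DMSO (neg. ctrl/baseline); gain of signal = loss of membrane integrity.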

[10] = CCTE_Harrill_HTTr_Apoptosis_MCF7: CCTE's 6-hour Apoptosis Assessment for the High-Throughput Transcriptomics (HTTr) Platform, in MCF-7 cells cultured in DMEM + 10% fetal bovine serum, Harrill Lab (AID 2284011; active = hit-call score of the fitted dose curve at least 0.9, where 1 is the maximum; inactive = score below 0.9)
Procedure, shortened: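 Read-out: CellEvent Caspase 3/7 Green signal by high content imaging, gain-of-signal indicating apoptosis. MCF-7 cells, DMEM + 10% FBS, eight-point dilution series, 6 h exposure. Curves fitted bidirectionally relative to DMSO negative control.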

[11] = CCTE_Harrill_HTTr_CellCount_MCF7: CCTE's Cell Proliferation Assessment for the High-Throughput Transcriptomics (HTTr) Platform, Harrill Lab (AID 2284012);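 note: count of Hoechst-stained nuclei per well by high-content imaging in MCF-7 cells; cells exposed to compound for six hours; intended direction is loss of nuclei count meaning fewer cells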
Procedure, shortened: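 Readout: Hoechst nuclear count by high-content imaging. MCF-7, 8-point dilution series, 6 h exposure. Bidirectional fit vs DMSO baseline.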

[12] = target: Thyroid hormone receptor alpha (Rattus norvegicus) + Thyroid hormone receptor beta (Rattus norvegicus) (UniProt P18113+P63059); test: TOX21_TR_LUC_GH3_Antagonist_Followup: Tox21 GH3 Thyroid Hormone Receptor Antagonism Luciferase Follow-Up Assay (AID 2283942)
Procedure, shortened: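 Loss of T3-driven (1.0 nM final) reporter activity in GH3 cells was read by ONE-Glo luminescence after 24 h incubation at 37C; 15-point compound series spanned 92 uM to 5nM final, 1,500 cells/well.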

[13] = target: THRB (gene 7068) (UniProt P10828); test: TOX21_TRB_BLA_Antagonist_Followup_ratio: Tox21 Thyroid Hormone Receptor beta Antagonism Beta-lactamase (BLA) Follow-Up Assay, Ratio (AID 2283958)
Procedure, shortened: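 Read-out: blue/green (460:530 nm) ratio of cleaved to uncleaved CCF4-AM after 2 h at room temperature, fitted against DMSO baseline. HEK293T UAS-bla cells carrying GAL4-human TRβ LBD were exposed 18 h, 37C/5% CO2.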

[14] = TOX21_TRB_BLA_Antagonist_Followup_viability: Viability Assessment in the Tox21 Thyroid Hormone Receptor beta Antagonism Beta-lactamase (BLA) Follow-Up Assay (AID 2283961)
Procedure, shortened: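 Viability read as CellTiter-Glo ATP luminescence (loss of signal = cytotoxicity) in the same plates as the TRβ-bla readout. TRβ-LBD/GAL4 UAS-bla HEK293T cells were exposed to compounds, 11 concentrations in triplicate, for 18 h at 37C/5% CO2.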

[15] = target: THRB (gene 7068) (UniProt P10828); test: TOX21_TRB_COA_Antagonist_Followup_ratio: Tox21 Thyroid Hormone Receptor beta Antagonism through Coactivator Recruitment Follow-Up Assay, Ratio (AID 2283967)
Procedure, shortened: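 Coactivator recruitment to the GST-tagged TRb ligand-binding domain (5.0 nM) was read as the 520/495 nm TR-FRET ratio, using 200 nM fluorescein SRC-2 peptide and 2 nM terbium anti-GST. Scaled between DMSO and T3 wells; loss of signal fitted.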

[16] = target: Retinoic acid receptor RXR-alpha (Homo sapiens) (UniProt P19793); test: TOX21_TR_RXR_BLA_Antagonist_Followup_ratio: Tox21 Thyroid Hormone Receptor beta Retinoid X Receptor alpha (RXRa) Antagonism Beta-lactamase (BLA) Follow-Up Assay, Ratio (AID 2283972)
Procedure, shortened: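 Beta-lactamase reporter readout as cleaved/uncleaved substrate ratio (460:530 nm) after 2 h substrate loading at room temperature. GAL4-RXRa bla HEK293T cells were exposed 16 h at 37C to 11-point compound series; loss of signal scored against DMSO baseline.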

[17] = TOX21_TR_RXR_BLA_Antagonist_Followup_viability: Viability Assessment in the Tox21 Thyroid Hormone Receptor beta Retinoid X Receptor alpha (RXRa) Antagonism Beta-lactamase (BLA) Follow-Up Assay (AID 2283979)
Procedure, shortened: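 Follow-up compounds (11 concentrations, triplicate) were incubated 16 h at 37C/5% CO2 with HEK293T RXRa-bla cells seeded at 2,500/well in charcoal-stripped-serum medium. ATP content by CellTiter-Glo luminescence gave viability; curves fitted in both directions against DMSO.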

Measured: AC50

Sequence of Retinoic acid receptor RXR-alpha (Homo sapiens) (P19793 whole entry, looked up, the tested form may be a part): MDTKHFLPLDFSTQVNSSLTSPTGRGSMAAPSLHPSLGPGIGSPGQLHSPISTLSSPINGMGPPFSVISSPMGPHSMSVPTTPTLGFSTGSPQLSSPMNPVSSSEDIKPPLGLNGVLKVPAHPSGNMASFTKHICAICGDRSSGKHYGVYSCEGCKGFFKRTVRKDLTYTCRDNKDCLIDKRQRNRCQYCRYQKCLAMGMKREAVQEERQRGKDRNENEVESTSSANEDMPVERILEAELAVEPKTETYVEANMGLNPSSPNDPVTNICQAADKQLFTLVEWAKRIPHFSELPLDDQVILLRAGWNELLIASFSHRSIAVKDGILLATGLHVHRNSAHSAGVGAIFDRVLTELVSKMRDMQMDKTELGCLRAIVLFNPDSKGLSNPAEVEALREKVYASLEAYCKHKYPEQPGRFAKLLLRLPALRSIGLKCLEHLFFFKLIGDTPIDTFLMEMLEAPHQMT
Sequence of Cellular tumor antigen p53 (Homo sapiens) (P04637 whole entry, looked up): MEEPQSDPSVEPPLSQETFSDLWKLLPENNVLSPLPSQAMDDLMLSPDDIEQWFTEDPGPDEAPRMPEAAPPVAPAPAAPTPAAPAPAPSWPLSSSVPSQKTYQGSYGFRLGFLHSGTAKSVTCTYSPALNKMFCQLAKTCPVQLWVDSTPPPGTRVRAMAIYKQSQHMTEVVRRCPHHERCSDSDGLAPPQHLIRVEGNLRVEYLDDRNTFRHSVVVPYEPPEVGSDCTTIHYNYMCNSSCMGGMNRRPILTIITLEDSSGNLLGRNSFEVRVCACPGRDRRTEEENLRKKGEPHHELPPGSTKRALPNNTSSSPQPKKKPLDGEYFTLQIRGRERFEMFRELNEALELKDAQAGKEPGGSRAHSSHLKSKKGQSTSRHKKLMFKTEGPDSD
Sequence of THRB (gene 7068) (P10828 whole entry, looked up, the tested form may be a part): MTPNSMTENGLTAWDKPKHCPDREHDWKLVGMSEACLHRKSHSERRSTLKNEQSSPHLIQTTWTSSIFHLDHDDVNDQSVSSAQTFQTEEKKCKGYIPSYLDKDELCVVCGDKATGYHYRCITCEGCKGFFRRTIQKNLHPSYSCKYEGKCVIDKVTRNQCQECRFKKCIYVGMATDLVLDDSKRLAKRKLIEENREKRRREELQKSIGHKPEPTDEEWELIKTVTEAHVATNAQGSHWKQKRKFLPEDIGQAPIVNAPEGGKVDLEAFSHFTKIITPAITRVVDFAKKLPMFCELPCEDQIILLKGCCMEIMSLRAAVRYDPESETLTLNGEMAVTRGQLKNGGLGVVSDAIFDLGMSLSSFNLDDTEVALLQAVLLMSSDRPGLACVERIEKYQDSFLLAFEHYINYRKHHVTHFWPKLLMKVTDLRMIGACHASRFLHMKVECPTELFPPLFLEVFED

CC1(C)[C@@H](O[C@H]2O[C@H](C(=O)O)[C@@H](O)[C@H](O)[C@H]2O[C@@H]2O[C@H](C(=O)O)[C@@H](O)[C@H](O)[C@H]2O)CC[C@]2(C)[C@H]3C(=O)C=C4[C@@H]5C[C@@](C)(C(=O)O)CC[C@]5(C)CC[C@@]4(C)[C@]3(C)CC[C@@H]12
not listed: [12] | [13] | [14] | [15] | [16] | [17]
inactive: all other assays above

O=c1[nH]c(=O)n([C@H]2C[C@H](O)[C@@H](CO)O2)cc1F
active: [3] 600 nM | [4] 1450 nM | [5] 1530 nM | [6] 1800 nM | [7] 595 nM | [8] 6700 nM
not listed: [9] | [10] | [11]
inactive: all other assays above

Brc1cc(Oc2cc(Br)c(Br)c(Br)c2Br)c(Br)c(Br)c1Br
not listed: [9] | [10] | [11] | [13]
inactive: all other assays above

C1=CCC(c2ccccc2)CC1 (centres undefined)
not listed: [12] | [13] | [14] | [15] | [16] | [17]
inactive: all other assays above

O=C(O)CN(CCN(CC(=O)O)CC(=O)O)CC(=O)O
not listed: [11] | [12] | [13] | [14] | [15] | [16] | [17]
inactive: all other assays above

CCc1cc(Cl)c(OC)c(C(=O)NC[C@@H]2CCCN2CC)c1O
not listed: [9] | [10] | [11] | [12]
inactive: all other assays above

O=C(O)c1cc(-c2ccc(F)cc2F)ccc1O
inactive: [1] | [2] | [3] | [4] | [5] | [6] | [8]
